Common to all, as to conditions: mRNA level, 48 h; actives raise or lower the signal
Read-out in assay [1]: flavin-containing dimethylaniline monooxygenases 3 (FMO3), FMO3 (gene 2328)
In words: LTEA_HepaRG_FMO3: Life Technologies and Expression Analysis (LTEA) Assay for flavin-containing dimethylaniline monooxygenases 3 (FMO3) using HepaRG (AID 2283453). The procedure, abridged: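 Differentiated HepaRG cells in serum-free induction medium, exposed 48 h in duplicate to 8 half-log concentrations up to 100 uM in 0.5% DMSO. FMO3 mRNA by qRT-PCR, normalized to ACTB, GAPDH, POLR2A; bidirectional fit vs DMSO.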

Read-out in assay [2]: Cytochrome P450 (CYP1A1), CYP1A1 (gene 1543)
In words: LTEA_HepaRG_CYP1A1: Life Technologies and Expression Analysis (LTEA) Assay for Cytochrome P450 (CYP1A1) using HepaRG (AID 2283454). The procedure, abridged: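 CYP1A1 transcript levels measured by Fluidigm qRT-PCR against three housekeeping genes, 48 h after chemical dosing of human HepaRG cells (highest concentration 100 uM, half-log steps, 0.5% DMSO vehicle). Gain or loss of signal fitted relative to DMSO.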

Read-out in assay [3]: CFLAR gene, CFLAR (gene 8837)
Nature of the assay: LTEA_HepaRG_CFLAR: Life Technologies and Expression Analysis (LTEA) Assay for CFLAR gene using HepaRG (AID 2283455). The procedure, abridged:
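Differentiated HepaRG cells in serum-free induction medium were exposed 48 h in duplicate to eight half-log concentrations up to 100 uM in 0.5% DMSO; mRNA measured by TaqMan qRT-PCR, normalized to ACTB, GAPDH, POLR2A; bidirectional fitting versus DMSO.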

Read-out in assay [4]: Forkhead box O1 (FOXO1), FOXO1 (gene 2308)
Nature of the assay: LTEA_HepaRG_FOXO1: Life Technologies and Expression Analysis (LTEA) Assay for Forkhead box O1 (FOXO1) using HepaRG (AID 2283456). The gist of the method: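 Differentiated HepaRG cells, in serum-free induction medium with 0.5% DMSO, exposed 48 h in duplicate to 8-point half-log series from 100 uM. FOXO1 mRNA measured by TaqMan qRT-PCR, normalized to ACTB, GAPDH, POLR2A; bidirectional fit versus DMSO.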

Read-out in assay [5]: Forkhead box O3 (FOXO3), FOXO3 (gene 2309)
Nature of the assay: LTEA_HepaRG_FOXO3: Life Technologies and Expression Analysis (LTEA) Assay for Forkhead box O3 (FOXO3) using HepaRG (AID 2283459). The gist of the method:
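Differentiated human HepaRG cells, 48 h post-plating, exposed in duplicate for 48 h in serum-free induction medium; 8-point half-log series from 100 uM in 0.5% DMSO. FOXO3 mRNA by TaqMan qRT-PCR, normalized to ACTB/GAPDH/POLR2A; bidirectional fit versus DMSO.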

Read-out in assay [6]: ABC Transporter (ABCB1), ABCB1 (gene 5243)
In words: LTEA_HepaRG_ABCB1: Life Technologies and Expression Analysis (LTEA) Assay for ABC Transporter (ABCB1) using HepaRG (AID 2283460). The procedure, abridged:
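HepaRG cells exposed in duplicate for 48 h in serum-free induction medium to eight half-log concentrations up to 100 uM in 0.5% DMSO. ABCB1 mRNA quantified by qRT-PCR, normalised to ACTB, GAPDH and POLR2A; fitted bidirectionally versus DMSO.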

Read-out in assay [7]: growth arrest and DNA damage 45 (GADD45B), GADD45B (gene 4616)
In words: LTEA_HepaRG_GADD45B: Life Technologies and Expression Analysis (LTEA) Assay for growth arrest and DNA damage 45 (GADD45B) using HepaRG (AID 2283461). The gist of the method: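 Transcript level quantified by Fluidigm TaqMan qRT-PCR with three housekeeping genes for normalization, analyzed for up- or down-regulation against 0.5% DMSO. HepaRG cultures dosed 48 h at eight half-log concentrations up to 100 uM, duplicates.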

Read-out in assay [8]: ABC Transporter (ABCC3), ABCC3 (gene 8714)
In words: LTEA_HepaRG_ABCC3: Life Technologies and Expression Analysis (LTEA) Assay for ABC Transporter (ABCC3) using HepaRG (AID 2283462). The gist of the method:
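Transcript level by TaqMan qRT-PCR, normalised to three housekeeping genes, fitted in both directions relative to vehicle. Chemicals tested in duplicate at eight half-log concentrations up to 100 uM for 48 h on HepaRG cells (0.5% DMSO).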

Read-out in assay [9]: ABC Transporter (ABCB11), ABCB11 (gene 8647)
In words: LTEA_HepaRG_ABCB11: Life Technologies and Expression Analysis (LTEA) Assay for ABC Transporter (ABCB11) using HepaRG (AID 2283463). The gist of the method:
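Differentiated human HepaRG cells in serum-free induction medium, dosed in duplicate for 48 h. Eight-point half-log series from 100 uM in 0.5% DMSO; ABCB11 mRNA by qRT-PCR, normalized to ACTB, GAPDH, POLR2A, fitted bidirectionally versus DMSO.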

Read-out in assay [10]: ABC Transporter (ABCC2), ABCC2 (gene 1244)
Nature of the assay: LTEA_HepaRG_ABCC2: Life Technologies and Expression Analysis (LTEA) Assay for ABC Transporter (ABCC2) using HepaRG (AID 2283464). The gist of the method:
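Endpoint is ABCC2 transcript level from qRT-PCR, normalized to three housekeeping genes and fitted bidirectionally relative to DMSO. Human HepaRG cells received test chemical for 48 h at up to 100 uM (8 points, half-log steps, 0.5% DMSO), duplicate wells.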

Read-out in assay [11]: Broad substrate specificity ATP-binding cassette transporter ABCG2 (Homo sapiens) (UniProt Q9UNQ0)
In words: LTEA_HepaRG_ABCG2: Life Technologies and Expression Analysis (LTEA) Assay for ABC Transporter (ABCG2) using HepaRG (AID 2283465). The procedure, abridged: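 Differentiated HepaRG cells were exposed for 48 h in serum-free induction medium to 8 half-log concentrations, top 100 uM, in 0.5% DMSO. ABCG2 mRNA was measured by qRT-PCR, normalized to ACTB, GAPDH and POLR2A, with bidirectional fitting versus DMSO.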

Read-out in assay [12]: ATP-citrate lyase (ACLY), ACLY (gene 47)
In words: LTEA_HepaRG_ACLY: Life Technologies and Expression Analysis (LTEA) Assay for ATP-citrate lyase (ACLY) using HepaRG (AID 2283466). The gist of the method: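 Differentiated HepaRG cells exposed 48 h in serum-free induction medium to eight half-log concentrations up to 100 uM in 0.5% DMSO, duplicates. Transcript measured by Fluidigm TaqMan qRT-PCR, normalized to ACTB, GAPDH, POLR2A; bidirectional fit versus DMSO.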

Read-out in assay [13]: Peroxisomal acyl-coenzyme A oxidase 1 (ACOX1) gene, ACOX1 (gene 51)
Nature of the assay: LTEA_HepaRG_ACOX1: Life Technologies and Expression Analysis (LTEA) Assay for Peroxisomal acyl-coenzyme A oxidase 1 (ACOX1) gene using HepaRG (AID 2283467). The procedure, abridged:
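HepaRG cells, plated 48 h then switched to serum-free induction medium, were exposed in duplicate for 48 h to 8-point half-log concentrations up to 100 uM in 0.5% DMSO. ACOX1 mRNA was measured by qRT-PCR, normalized to ACTB/GAPDH/POLR2A, and fitted bidirectionally versus DMSO.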

Read-out in assay [14]: Alkaline Phosphatase, Placental (ALPP) gene, ALPP (gene 250)
Nature of the assay: LTEA_HepaRG_ALPP: Life Technologies and Expression Analysis (LTEA) Assay for Alkaline Phosphatase, Placental (ALPP) gene using HepaRG (AID 2283468). The gist of the method:
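ALPP transcript level, measured by qRT-PCR and normalized to three housekeeping genes (ACTB, GAPDH, POLR2A), after 48 h dosing of differentiated HepaRG in serum-free induction medium. Top concentration 100 uM with half-log dilutions (8 points, 0.5% DMSO, duplicates); bidirectional fitting relative to DMSO.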

Read-out in assay [15]: Bcl-2 (BAD) gene, BAD (gene 572)
Nature of the assay: LTEA_HepaRG_BAD: Life Technologies and Expression Analysis (LTEA) Assay for Bcl-2 (BAD) gene using HepaRG (AID 2283469). The procedure, abridged: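 Differentiated HepaRG cells were exposed in duplicate in 0.5% DMSO for 48 h to eight-point half-log concentrations up to 100 uM. BAD mRNA was measured by Fluidigm TaqMan qRT-PCR, normalized to ACTB, GAPDH and POLR2A, and fitted bidirectionally against DMSO.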

Read-out in assay [16]: Bcl-2 (BAX) gene, BAX (gene 581)
Nature of the assay: LTEA_HepaRG_BAX: Life Technologies and Expression Analysis (LTEA) Assay for Bcl-2 (BAX) gene using HepaRG (AID 2283470). The procedure, abridged: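 Differentiated HepaRG cells exposed 48 h in serum-free induction medium, eight half-log concentrations from 100 uM, in duplicate, 0.5% DMSO vehicle. BAX mRNA by TaqMan qRT-PCR, normalised to ACTB, GAPDH and POLR2A.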

Here are results for 3 molecules from PubChem BioAssay (EPA / NIEHS).

Each structure is given as a SMILES string. “And” between values parts separate entries of the source, which are not always exact repeats. Equal values may be shown once. Some structures have more than one record in an assay (separate samples or runs), and their calls can disagree. The source made the active and inactive calls. Rule for the calls: active = hit-call score of the fitted dose curve at least 0.9, where 1 is the maximum; inactive = score below 0.9.

By AC50 is commonly meant the midpoint of the concentration-response curve, whichever way the signal moves.

Sequence of Broad substrate specificity ATP-binding cassette transporter ABCG2 (Homo sapiens) (Q9UNQ0 whole entry, looked up): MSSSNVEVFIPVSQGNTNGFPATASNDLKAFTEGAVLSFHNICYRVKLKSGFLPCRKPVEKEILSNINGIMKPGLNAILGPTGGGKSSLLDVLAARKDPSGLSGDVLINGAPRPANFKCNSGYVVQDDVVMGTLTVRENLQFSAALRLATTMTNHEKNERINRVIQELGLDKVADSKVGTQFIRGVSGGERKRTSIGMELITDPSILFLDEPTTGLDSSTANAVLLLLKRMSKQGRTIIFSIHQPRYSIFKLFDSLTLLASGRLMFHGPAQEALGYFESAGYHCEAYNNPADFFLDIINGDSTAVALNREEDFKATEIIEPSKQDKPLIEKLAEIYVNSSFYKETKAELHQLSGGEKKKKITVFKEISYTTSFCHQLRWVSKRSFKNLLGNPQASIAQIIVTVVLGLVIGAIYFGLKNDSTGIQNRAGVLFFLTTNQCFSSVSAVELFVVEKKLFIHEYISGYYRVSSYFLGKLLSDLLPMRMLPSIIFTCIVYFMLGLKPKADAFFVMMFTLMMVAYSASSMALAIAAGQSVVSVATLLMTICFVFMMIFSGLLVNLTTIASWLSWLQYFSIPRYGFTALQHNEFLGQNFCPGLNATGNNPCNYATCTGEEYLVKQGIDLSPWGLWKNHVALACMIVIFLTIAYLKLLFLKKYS

For the molecule `CC(C)(C)C(O)C(Oc1ccc(Cl)cc1)n1cncn1` (stereo unspecified), the call in [1], in [3], in assay [4], in assay [5], in assay [7] and in assay [8] was inactive. In addition, the molecule was classed as inactive in assay [9], in [10], in assay [11], in assay [13], in assay [14] and in [15]. Besides, in assay [16], the molecule was called inactive. Moreover, the AC50 in assay [2] was 23.1 µM (active) and 18.4 µM (active) and 22 µM (active); in assay [6], 4.64 µM (active) and 7.44 µM (active) and 3.5 µM (active); in assay [9], 9.92 µM (active); in assay [10] it was 2.47 µM (active); in [12] it was 73.6 µM (active) and 50 µM (active) and 34.1 µM (active); in assay [13] it was 1.25 µM (active).
For the molecule `O=C(O)COc1ccc(Cl)cc1Cl`, the outcome in assay [1], in assay [3], in [4], in assay [5], in assay [6] and in [7] was inactive. Moreover, the result in assay [8], in assay [10], in assay [11], in [12], in assay [13] and in assay [14] was inactive. Moreover, the molecule was called inactive in [15] and in assay [16]. Moreover, the AC50 was 43.4 µM (active) in assay [2] and 31.2 µM (active) in [9].
With `N#CN`, the molecule was called inactive in [1], in [2], in assay [3], in assay [4], in [5] and in assay [6]. In addition, the call in assay [7], in [8], in assay [9], in assay [10], in assay [11] and in assay [12] was inactive. Further, the call in [13], in assay [14], in assay [15] and in assay [16] was inactive.
